Measured values reported in PubChem BioAssay (Tox21).
Inconclusive results are not listed. Activity calls are given as the source filed them. Unless noted, calls follow the shape of the dose curve; as a rule, active = well fitted curve in the direction sought with a large enough effect in the repeat runs; inconclusive = weak or mixed curves; inactive = flat fitted curve, though single readings scatter.

Columns and labels:
[1] = qHTS assay to test for compound auto fluorescence at 535 nm (green) in HEK293 cells (AID 720680)
[2] = qHTS assay to test for compound auto fluorescence at 460 nm (blue) in HEK293 cell free culture (AID 720681)
How it was run: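 Blue fluorescence (Ex 405/Em 460 nm, triamterene-equivalent) was read immediately after pin transfer of compound or DMSO into medium (DMEM, 10% FBS) without cells.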

[3] = qHTS assay to test for compound auto fluorescence at 535 nm (green) in HEK293 cell free culture (AID 720682)
How it was run: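 Cell-free medium (DMEM, 10% FBS) receives compound or DMSO by pintool. Plate read directly at Ex 485/Em 535 nm. Signal converted to fluorescein equivalency.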

[4] = qHTS assay to test for compound auto fluorescence at 590 nm (red) in HEK293 cell free culture (AID 720683)
How it was run: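 Red-channel autofluorescence of compounds in culture medium (DMEM, 10% FBS), no cells, measured at 540/590 nm. Rose Bengal sodium is the reference fluorophore for equivalence.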

[5] = qHTS assay to test for compound auto fluorescence at 460 nm (blue) in HepG2 cell free culture (AID 720685)
How it was run: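 Cell-free plates of MEM plus 10% FBS received 23 nL compound or DMSO vehicle; blue-channel (405/460 nm) intensity scored against triamterene as reference fluorophore.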

[6] = qHTS assay to test for compound auto fluorescence at 535 nm (green) in HepG2 cell free culture (AID 720686)
[7] = qHTS assay to test for compound auto fluorescence at 460 nm (blue) in HepG2 cells (AID 720687)
How it was run: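 Blue-channel autofluorescence (Ex/Em 405/460 nm, triamterene-equivalent) was measured after 1 hr compound exposure at 37 C, 5% CO2. Cells were HepG2, plated overnight at 37 C in MEM plus 10% FBS.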

[8] = qHTS assay to test for compound auto fluorescence at 590 nm (red) in HepG2 cell free culture (AID 720684)
How it was run: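 No cells present: MEM + 10% FBS only. Compound pinned in, red label read (540/590 nm). Activity = fluorescence equivalent to Rose Bengal sodium.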

[9] = target: Glucocorticoid receptor (Homo sapiens) (UniProt P04150); test: qHTS assay to identify small molecule agonists of the glucocorticoid receptor (GR) signaling pathway (AID 720691; active = well fitted activation curve with a large enough effect in the signal ratio in the repeat runs, not every such curve was filed as active; the % refers to the signal ratio)
Chain of Glucocorticoid receptor (Homo sapiens) (P04150 whole entry, looked up): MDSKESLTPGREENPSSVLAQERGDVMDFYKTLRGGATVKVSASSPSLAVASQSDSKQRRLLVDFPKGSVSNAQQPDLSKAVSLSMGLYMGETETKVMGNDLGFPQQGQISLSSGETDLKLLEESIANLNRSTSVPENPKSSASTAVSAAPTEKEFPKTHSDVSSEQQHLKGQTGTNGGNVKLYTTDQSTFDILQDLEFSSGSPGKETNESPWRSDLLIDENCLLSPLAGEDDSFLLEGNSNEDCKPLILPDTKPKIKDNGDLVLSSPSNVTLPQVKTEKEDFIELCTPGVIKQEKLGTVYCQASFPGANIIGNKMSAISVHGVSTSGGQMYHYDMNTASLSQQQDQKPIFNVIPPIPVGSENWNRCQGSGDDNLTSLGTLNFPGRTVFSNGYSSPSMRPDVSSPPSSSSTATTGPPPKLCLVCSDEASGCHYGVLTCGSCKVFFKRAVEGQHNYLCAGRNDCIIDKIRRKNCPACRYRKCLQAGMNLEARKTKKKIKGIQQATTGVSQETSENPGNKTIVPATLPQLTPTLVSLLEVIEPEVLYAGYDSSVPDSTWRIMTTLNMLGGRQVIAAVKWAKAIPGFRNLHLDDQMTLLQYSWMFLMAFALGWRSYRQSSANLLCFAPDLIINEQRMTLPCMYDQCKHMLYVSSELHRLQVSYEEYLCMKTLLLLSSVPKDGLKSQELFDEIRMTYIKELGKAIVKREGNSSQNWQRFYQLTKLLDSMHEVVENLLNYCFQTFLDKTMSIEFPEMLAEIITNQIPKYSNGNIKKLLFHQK
How it was run: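 Compounds in DMSO, alongside positive controls, were added to GR-bla HeLa reporter cells and incubated 18 h at 37 C; GRE-driven beta-lactamase was detected by fluorescence after 2 h with FRET substrate at room temperature.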

[10] = target: Glucocorticoid receptor (Homo sapiens) (UniProt P04150); test: qHTS assay to identify small molecule antagonists of the glucocorticoid receptor (GR) signaling pathway (AID 720692; active = well fitted inhibition curve with a large enough effect in the signal ratio in the repeat runs, not every such curve was filed as active; the % refers to the signal ratio)
How it was run: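 In a 1536-well cell format, compounds were added 4 h after seeding GR-bla HeLa cells, together with dexamethasone at 5 nM final; reporter activity was measured by FRET-substrate fluorescence following 18 h at 37 C.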
% is scaled to controls: 0 for no effect and ±100 for the full control effect.

CC1NCCOC1c1ccccc1 (centres undefined)
inactive: outcome [1] | outcome [2] | outcome [3] | outcome [4] | outcome [5] | outcome [6] | outcome [7]

CN=CNc1ccc(C)cc1C
inactive: outcome [1] | outcome [2] | outcome [3] | outcome [4] | outcome [8] | outcome [5] | outcome [6] | outcome [7] | Potency [9] | Potency [10]

O=C(Cl)c1ccccc1
inactive: outcome [1] | outcome [2] | outcome [3] | outcome [4] | outcome [5] | outcome [6] | outcome [7]

[O-][Br+2]([O-])O
inactive: outcome [1] | outcome [2] | outcome [3] | outcome [4] | outcome [8] | outcome [5] | outcome [6] | outcome [7] | Potency [9] | Potency [10]

ClCC1CO1 (centres undefined)
inactive: outcome [1] | outcome [2] | outcome [3] | outcome [4] | outcome [8] | outcome [5] | outcome [6] | outcome [7] | Potency [9] | Potency [10]

CC(=O)OCC1=C(C(=O)O)N2C(=O)[C@@H](N)[C@H]2SC1
inactive: fluorescence, % of fluorescein [1] -0.0094% [at 18.6 µM] | fluorescence, % of fluorescent control [2] -0.0418% [at 18.6 µM] | activity change [3] 0.0026% [at 18.6 µM] | fluorescence, % of fluorescent control [4] 0.162% [at 18.6 µM] | fluorescence, % of Rose Bengal [8] 0.155% [at 18.6 µM] | fluorescence, % of fluorescent control [5] -0.0695% [at 18.6 µM] | fluorescence, % of fluorescein control [6] 0.161% [at 18.6 µM] | fluorescence, % of fluorescent control [7] 0.185% [at 18.6 µM] | Potency [9] | Potency [10]

CCOC(=O)CCl
inactive: outcome [1] | outcome [2] | outcome [3] | outcome [4] | outcome [8] | outcome [5] | outcome [6] | outcome [7] | Potency [9] | Potency [10]

Cc1ccc2c(c1)C1CN(C)CCC1N2 (centres undefined)
inactive: outcome [1] | outcome [2] | outcome [3] | outcome [4] | outcome [8] | outcome [5] | outcome [6] | outcome [7] | Potency [9] | Potency [10]

ClC1=C(Cl)C2(Cl)C(CBr)CC1(Cl)C2(Cl)Cl (centres undefined)
inactive: outcome [1] | outcome [2] | outcome [3] | outcome [4] | outcome [5] | outcome [6] | outcome [7] | Potency [9] | Potency [10]

C=CC(=O)OCCN(C)C
inactive: outcome [1] | outcome [2] | outcome [3] | outcome [4] | outcome [5] | outcome [6] | outcome [7] | Potency [9] | Potency [10]

CCCCCCCC(=O)Cl
inactive: outcome [1] | outcome [2] | outcome [3] | outcome [4] | outcome [8] | outcome [5] | outcome [6] | outcome [7] | Potency [9] | Potency [10]

COP(=O)(OC)O/C(C)=C/C(=O)N(C)C
inactive: outcome [1] | outcome [2] | outcome [3] | outcome [4] | outcome [5] | outcome [6] | outcome [7]

O=C(Cl)/C=C/C(=O)Cl
inactive: outcome [1] | outcome [2] | outcome [3] | outcome [4] | outcome [5] | outcome [6] | outcome [7] | Potency [9] | Potency [10]

CC(C)NCC(O)c1ccc([N+](=O)[O-])cc1 (centres undefined)
inactive: outcome [1] | outcome [2] | outcome [3] | outcome [4] | outcome [8] | outcome [5] | outcome [6] | outcome [7] | Potency [9] | Potency [10]

O=C1CC(=O)NC(=O)N1
inactive: outcome [1] | outcome [2] | outcome [3] | outcome [4] | outcome [8] | outcome [5] | outcome [6] | outcome [7] | Potency [9] | Potency [10]

CC(C)(C)NC[C@H](O)c1ccc(O)cc1Cl
inactive: outcome [1] | outcome [2] | outcome [4] | outcome [5] | outcome [6] | outcome [7]
